Source: PubChem BioAssay
PNC assembly inh = inhibitors of perinucleolar compartment assembly; PC3M PTB-GFP, PNC prevalence imaging, 16 h; stronger effect = lower value; activity change (PNC), negative = inhibition, % at 10 µM; 3.1% of 140,000 active;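 active = readout at or below -70, meaning at least 70% loss of cells showing the perinucleolar compartment, a nuclear body marking cancer cells; inconclusive = readout between -30 and a set limit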;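 also: plate controls were DMSO wells for no effect and camptothecin positive control wells for full effect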
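Compounds are pinned in duplicate onto adhered PC3M cells stably expressing GFP-tagged PTB and incubated 16 h at 37 C. Cells are then fixed, nuclei stained with Hoechst, and PNC-positive cells counted.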
ALDH1A1 inh = blocks purified human ALDH1A1 activity; P00352; Purified ALDH1A1, NADH fluorescence, propionaldehyde substrate; Potency, µM (top dose mostly 75.3 µM), for inactives: at the top dose activity, negative = inhibition, hits mostly inhibitors; 7.3% of 220,000 active; AID 1030;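 also: potency is read from the fitted curve at half-maximal effect; plate controls were no enzyme wells and a reference inhibitor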
Target sequence (P00352 whole entry, looked up): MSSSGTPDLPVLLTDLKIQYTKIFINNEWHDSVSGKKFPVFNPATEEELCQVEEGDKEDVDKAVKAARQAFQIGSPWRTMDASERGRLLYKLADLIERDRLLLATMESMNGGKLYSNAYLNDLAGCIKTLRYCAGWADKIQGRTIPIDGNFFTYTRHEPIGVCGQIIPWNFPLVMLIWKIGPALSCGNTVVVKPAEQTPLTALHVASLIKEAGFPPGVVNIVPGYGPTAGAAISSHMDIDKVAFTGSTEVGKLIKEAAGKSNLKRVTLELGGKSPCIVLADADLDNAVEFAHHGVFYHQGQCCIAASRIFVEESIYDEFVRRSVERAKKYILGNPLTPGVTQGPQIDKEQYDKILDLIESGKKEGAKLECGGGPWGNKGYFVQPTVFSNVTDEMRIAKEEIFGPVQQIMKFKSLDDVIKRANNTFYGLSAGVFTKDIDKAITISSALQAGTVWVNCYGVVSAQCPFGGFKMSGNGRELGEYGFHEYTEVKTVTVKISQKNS
HPGD inh = inhibitors of human 15-hydroxyprostaglandin dehydrogenase (HPGD) | P15428 | purified HPGD, NADH fluorescence kinetic, PGE2 substrate | Potency, µM, without a hit: at the highest dose activity change, negative = inhibition, actives largely listed as inhibitors | 4.3% of 150,000 active | AID 894; also: potency is read from the fitted curve at half-maximal effect
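NADH formation kinetics: reaction with 30 uM PGE2 and 1 mM NAD+ (final), 20 nM enzyme, Tris-HCl pH 8 with Tween 20, after 15 min compound preincubation at room temperature. Fluorescence change, last versus first of five reads.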
* hit, by the source's call; ? = inconclusive; · = no result given; [ ] = remark or other dose. Shown are actives, neighbours in structure and some others; about 11% of the full set was active somewhere. Unless noted, calls follow the shape of the dose curve; as a rule, active = well fitted inhibition curve with a large enough effect (not every such curve was filed as active); inconclusive = small, poorly fitted or top-dose-only effect, or another doubt; inactive = no such curve, though single readings can be large or run the other way. Unless noted, % is scaled to controls: 0 for no effect and ±100 for the full control effect.

SMILES | PNC assembly inh | ALDH1A1 inh | HPGD inh
CC#CCN1c2ccccc2[C@]23C[C@@H](C(=O)OC)N(C(=O)c4ccco4)C2=NC(C(=O)OC)=C(C(=O)OC)[C@H]13 | · | 6%[13.5 µM] | -5%
Cc1ccnc(NS(=O)(=O)c2ccc(NC(=O)CSc3nc(-c4ccccc4)cc(=O)[nH]3)cc2)n1 | · | -16% | ·
CCN(CC(=O)Nc1ccc2c(c1)CCC2)Cc1nc2ccccc2c(=O)[nH]1 | -3 | 14µM* | -24%
CCN1C(=O)CC2(C[N+]3(C)CCC2CC3)C1=O (configuration not stated) | 14 | 16% | 4%
Cc1ncoc1C(=O)Nc1nccs1 | 10 | -7% | ·
CCN1CC2([N+](=O)[O-])CC=C(OC)C([N+](=O)[O-])(C1)C2 (configuration not stated) | 2 | -6% | -2%
CCNC(=S)N1CCN(c2cccc(C(F)(F)F)c2)CC1 | 53 | 8% | -10%
COc1ccccc1N1CCN(C(=O)Cn2nc3n(C)c4ccccc4n3c(=O)c2=O)CC1 | · | 7% | ·
Cc1cc(S(=O)(=O)NCc2ccccc2)ccc1OCC(=O)NCC1CCCO1 (configuration not stated) | · | 8% | ·
S=C(NCCc1ccc(Cl)cc1)NC1CC1 | · | 0% | ·
CCN1C(=O)c2cccc3c(S(=O)(=O)Nc4ccccn4)ccc1c23 | 33 | 7.9µM* | -5%
COc1ccc(CNC(=O)c2coc(=O)c3ccccc23)cc1 | · | 4% | ·
CN(C)c1ccc(C(=N)c2ccc(N(C)C)cc2)cc1 | · | -11% | -3%
Cn1cccc1Cc1nnc(SCC(=O)N2CCCC2)n1CCc1ccccc1 | -15 | ? | -13%
COC(=O)C(C)Sc1nc2c(c(=O)n1-c1ccccc1)SCC2 (configuration not stated) | ? | 3.2µM* | -8%
CC(C)C[C@H](N)c1nnc(S(=O)(=O)Cc2cccc(F)c2)o1 | -11 | 13µM* | -27%
COc1ccc(CN=C(Nc2ccccc2)SC2CC(=O)N(C)C2=O)cc1 (configuration not stated) | 24 | -15% | -3%
O=C(COc1ccccc1)NCC(=O)N/N=C/c1ccco1 | -121* | 12µM* | ?
O=C(Cn1[nH]c(=O)c2ccccc2c1=O)NC1CCN(Cc2ccccc2)CC1 | -11 | 8% | -3%
Cc1ccc(NC(=S)Nc2ccc(F)cc2)c(C)c1 | · | 4% | ·
Cn1c(NC(=O)/C=C/c2ccco2)cc(=O)n(C)c1=O | -121* | ? | -7%
CN1C(=O)/C(=C/c2cn(CC(=O)N3CCCCC3)c3ccccc23)c2ccccc21 | 24 | -6% | -2%
Cc1cc(C)nc(N/C(=N\S(=O)(=O)Cc2ccccc2)Nc2ccc(F)c(Cl)c2)n1 | -30 | -2% | -3%
CCn1c(C)nc2cc(C(=O)N=Nc3c(O)[nH]c4c(C)cc(C)cc34)ccc21 | 51 | -2% | -20%
COc1cc(OC)cc(-c2nnc(SCc3cccc(C(=O)O)c3)o2)c1 | ? | -13% | 11µM*
SMILES | PNC assembly inh | ALDH1A1 inh | HPGD inh
CN(C)c1ccc(-c2ccncc2)cc1 | -18 | -2% | -7%
CC(C)Cn1nnnc1S(=O)(=O)CC#N | · | -4% | -9%
O=C(Nc1cccnc1)c1ccc(N2CCCC2)c([N+](=O)[O-])c1 | · | 7.9µM* | ·
Cc1cc(C(=O)O)ccc1[C@H](N)C(=O)O | · | 4% | -12%
O=C(c1ccco1)N1CCN(c2ncnc3sc4c(c23)CCC4)CC1 | ? | 10µM* | 32µM*
O=C(Nc1ccc(S(=O)(=O)N2CCOCC2)cc1)c1ccc(=O)[nH]c1 | · | 1% | ·
COC(=O)c1cc(C(=O)Nc2nnc(CC(C)(C)C)s2)cc([N+](=O)[O-])c1 | -8 | 25µM* | 16µM*
COC(=O)c1ccccc1NC(=O)C(=O)NCc1ccncc1 | · | 0% | ·
Cc1ccc(S(=O)(=O)Nc2ccccc2CNC2CCCCC2)cc1 | · | 0% | ·
COC(=O)c1ccc2nc(NC(=O)COC(=O)CSc3nc(C)cc(C)n3)sc2c1 | 4 | 4% | -18%
COc1ccc(/C=C(\C#N)C(=O)Nc2cc(S(=O)(=O)N3CCCCC3)ccc2N2CCCCC2)cc1 | 16 | ? | -21%
Cc1cccc(-n2c(SCC(=O)N3CC(=O)Nc4ccccc43)nc3ccccc3c2=O)c1C | ? | -8% | -27%
CCOc1cccc(C2C(C(=O)c3ccc(C)o3)=C(O)C(=O)N2c2nccs2)c1 (configuration not stated) | -12 | 2% | ·
Cc1ccc(Cl)cc1NC(=S)N(Cc1cccnc1)Cc1ccccc1Cl | · | 11µM* | ·
Cc1[nH]c2ccc(-c3nnc(SCC(=O)NCc4ccco4)n3Cc3ccccc3)cc2c1C | 12 | 32µM* | 16µM*
COCCOc1cc(-n2cccc2)c(Cl)cc1Cl | · | 7% | ·
